Assay outcomes: PubChem, National Center for Advancing Translational Sciences (NCATS)
HP1b chromo inh = HTS for Inhibitors of HP1-beta Chromodomain Interactions with Methylated Histone Tails. Potency, µM (series often up to 114 µM), inactives show at the highest dose activity change, negative = inhibition, most hits filed as inhibitors. AID 540317, 2011. actives 0.56% (n = 390,000). AlphaScreen HP1-beta / biotin-H3K9me3 peptide binding; also: nearly all actives have a fitted effect of over 70% in size
Target sequence (P83916 whole entry, looked up): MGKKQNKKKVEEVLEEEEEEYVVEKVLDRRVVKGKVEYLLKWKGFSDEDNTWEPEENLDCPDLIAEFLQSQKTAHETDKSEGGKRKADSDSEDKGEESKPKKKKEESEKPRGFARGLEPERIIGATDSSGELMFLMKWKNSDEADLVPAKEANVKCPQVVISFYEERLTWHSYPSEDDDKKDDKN
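HP1-beta protein (50 nM final) preincubated 30 min at room temperature with biotinylated H3(1-18)K9me3 peptide (50 nM) in PBS pH 7.4, 0.01% Tween-20, then compound added for 30 min. AlphaScreen streptavidin donor/nickel chelate acceptor beads (10 ug/mL final), 30 min dark, luminescence read.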
L3MBTL1 inh = qHTS Assay for the Inhibitors of L3MBTL1; Lethal(3)malignant brain tumor-like protein 1 (Homo sapiens), Q9Y468; AlphaScreen L3MBTL1–H3K9me1 peptide binding; Potency, µM (series often up to 57.1 µM), for the others: at the top dose activity, negative = inhibition, most hits filed as inhibitors; actives 0.66% (n = 230,000); AID 485360, 2010; also: % is scaled to controls: 0 for no effect and ±100 for the full control effect; nearly all actives have a fitted effect of over 60% in size
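L3MBTL1 50 nM + b-AHA-H3(1-15)K9me1 75 nM, 30 min RT; compound added, 30 min RT; streptavidin donor/Ni-chelate acceptor beads 10 ug/mL each final, 30 min RT dark; AlphaScreen read.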
BAZ2B block = qHTS Assay for Inhibitors of BAZ2B; AID 504333, 2011; AlphaScreen BAZ2B-H3K14Ac peptide displacement; actives 4.4% (n = 360,000); Potency, µM (series often up to 114 µM), without a hit: at the top dose activity change, negative = inhibition, hits mostly inhibitors; Bromodomain adjacent to zinc finger domain protein 2B (Homo sapiens), Q9UIF8; also: % is scaled to controls: 0 for no effect and ±100 for the full control effect; nearly all actives have a fitted effect of over 60% in size
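BAZ2B (50 nM) with biotin-H3(5-23)K14Ac peptide (50 nM) in PBS pH 7.4, 0.01% Tween-20, preformed 30 min, then compound 30 min at room temperature; top concentration 110uM. AlphaScreen streptavidin donor/nickel chelate acceptor beads (10 ug/mL final), 20 min dark, signal read.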
G9a block = qHTS Assay for Inhibitors of Histone Lysine Methyltransferase G9a; AID 504332, 2011; actives 8.8% (n = 350,000); Potency, µM (highest dose often 102 µM), without a hit: at the top dose activity, negative = inhibition, usual class: inhibitors; G9a H3K9 monomethylation, AlphaScreen, 2 h; also: % is scaled to controls: 0 for no effect and ±100 for the full control effect; nearly all actives have a fitted effect of over 75% in size
Target sequence (Q96KQ7 913-1193 limits assumed): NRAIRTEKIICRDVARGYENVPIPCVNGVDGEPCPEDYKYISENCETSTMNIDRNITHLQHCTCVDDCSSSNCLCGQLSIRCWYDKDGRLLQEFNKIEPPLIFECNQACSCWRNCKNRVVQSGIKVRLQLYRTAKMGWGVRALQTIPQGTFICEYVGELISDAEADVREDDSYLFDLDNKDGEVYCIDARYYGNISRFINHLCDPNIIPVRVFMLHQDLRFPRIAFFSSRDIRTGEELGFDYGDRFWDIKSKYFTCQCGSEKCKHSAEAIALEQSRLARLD
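Methyltransferase reactions run at room temperature for 2 h (20 nM enzyme, 500 nM biotin-H3K9 peptide, 20 uM SAM) after a 15 min compound preincubation; product detected by AlphaScreen beads and anti-H3K9me1 antibody.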
Sfp PPTase inh = qHTS Assay for Inhibitors of Bacillus subtilis Sfp phosphopantetheinyl transferase (PPTase). 4'-phosphopantetheinyl transferase ffp (Bacillus subtilis), Q9F4F7. AID 1490, 2009. actives 3.5% (n = 310,000). Biochemical Sfp PPTase activity, qHTS. Potency, µM, without a hit: largest response in the series, negative = inhibition, most hits filed as inhibitors;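 also: the enzyme is Sfp with the accession as filed and its product quenches rhodamine fluorescence; 0% = enzyme reaction without inhibitor and -100% = no enzyme wells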
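With Hepes-Na pH 7.6 buffer containing 10 mM MgCl2, Sfp (15 nM) modified BHQ-2-YbbR (12.5 uM) using rhodamine-CoA (5 uM). Two reads 30 minutes apart at 525/598 nm yielded each well's rate.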
JMJD2A Tudor = qHTS Assay for Inhibitors of JMJD2A-Tudor Domain; Lysine-specific demethylase 4A (Homo sapiens), O75164; AlphaScreen JMJD2A-Tudor / H3K4me3 peptide binding; Potency, µM (highest dose often 114 µM), for inactives: at the highest dose activity change, negative = inhibition, most hits filed as inhibitors; actives 4.4% (n = 390,000); AID 504339, 2011; also: % is scaled to controls: 0 for no effect and ±100 for the full control effect; nearly all actives have a fitted effect of over 50% in size
* hit, by the source's call; [ ] = remark or other dose. Rows were chosen to be rich in hits. Some 12% of all compounds tested hit in one or more screens of this group. Calls follow the shape of the dose curve; as a rule, active = well fitted curve in the direction sought with a large enough effect; inconclusive = small, poorly fitted or top-dose-only effect, or another doubt; inactive = no such curve, though single readings can be large; an effect the other way counts as inactive or inconclusive. Potency is read from the fitted curve at half-maximal effect.

For COc1cc(Cl)c(C)cc1NC(=O)Cn1c2ncccc2c(=O)n1-c1ccccc1 the results were HP1b chromo inh -7%, BAZ2B block 2%, G9a block 9%[59 µM] and JMJD2A Tudor inconclusive.
Screening CCOc1ccccc1NC(=O)CSc1nnc2ccc(-c3cccnc3)nn12 returned HP1b chromo inh 31%, L3MBTL1 inh 10%, BAZ2B block -15%, G9a block 5%, Sfp PPTase inh 21% and JMJD2A Tudor -5%.
Cc1noc(C)c1COC(=O)CCCc1c[nH]c2ccccc12 was read as HP1b chromo inh 11%, BAZ2B block inconclusive, G9a block -34%[59 µM], Sfp PPTase inh 50µM* and JMJD2A Tudor inconclusive.
For C/C(=C\C(=O)OCCCCCCCCC(=O)O)C[C@@H]1OCC(C[C@H]2O[C@H]2[C@@H](C)[C@H](C)O)[C@@H](O)[C@H]1O (stereo not given in full) the results were Sfp PPTase inh 4%.
Screening COc1ccc(S(=O)(=O)N(C)C(C)CCc2ccco2)cc1 (stereo not given) returned HP1b chromo inh 12%, BAZ2B block -27%, G9a block 79µM*, Sfp PPTase inh -18% and JMJD2A Tudor -9%.
`CCn1nnc2cc(C(=O)Nc3ccc(C)cc3Br)ccc21` gave HP1b chromo inh 37%, BAZ2B block -2%, G9a block inconclusive and JMJD2A Tudor 2%.
For COC(=O)c1c(NC(=O)C(=O)NCC2CCCO2)sc2c1CC(C)(C)OC2 (stereo not given) the results were HP1b chromo inh 29%, BAZ2B block -15%, G9a block -4%[59 µM], Sfp PPTase inh 14% and JMJD2A Tudor -24%.
COc1ccccc1OCCn1c(SCC(=O)O)nc2ccccc21 was read as HP1b chromo inh 15%, L3MBTL1 inh inconclusive, BAZ2B block inconclusive, G9a block 40µM*, Sfp PPTase inh -21% and JMJD2A Tudor -46%.
Screening CSc1ccc(CCNC(=O)CN2C(=O)COc3ccc(S(=O)(=O)N4CCCC4)cc32)cc1 returned HP1b chromo inh 18%, BAZ2B block inconclusive, G9a block -33%[59 µM] and JMJD2A Tudor -21%.
`O=C(N=C1c2ccccc2CN1c1ccccc1)c1cccc([N+](=O)[O-])c1` gave HP1b chromo inh -22%, L3MBTL1 inh -4%, BAZ2B block -33%, G9a block 50µM*, Sfp PPTase inh 2% and JMJD2A Tudor inconclusive.
`O=C(Nc1ccc(Cl)cc1)c1nc[nH]c1C(=O)NCCCCNC(=O)c1[nH]cnc1C(=O)Nc1ccc(Cl)cc1` gave HP1b chromo inh 50%, L3MBTL1 inh 6% and JMJD2A Tudor -17%.
`COCCCN1CN(S(=O)(=O)c2ccc(C)cc2C)c2nc3ccccc3nc21` gave HP1b chromo inh 31%, BAZ2B block inconclusive, G9a block 32µM*, Sfp PPTase inh -12% and JMJD2A Tudor -9%.
Screening Cc1nn(CCCC(=O)NCCc2ccc(Cl)cc2)c(=O)c2c1sc1ccccc12 returned HP1b chromo inh 32µM*, BAZ2B block 25µM*, G9a block 6.3µM* and JMJD2A Tudor 7.9µM*.
COc1ccc(C2=Nn3c(nnc3-c3cccc(OC)c3OC)SC2)cc1OC was read as Sfp PPTase inh 12% and JMJD2A Tudor -3%.
`O=C(O)CSCc1nc2scc(-c3ccccc3)c2c(=O)[nH]1` gave HP1b chromo inh 11%, L3MBTL1 inh 0%, BAZ2B block -24%, G9a block 50µM*, Sfp PPTase inh 25% and JMJD2A Tudor -5%[57.1 µM].
`Nc1nc(-c2ccccc2)c(CCCOc2ccc(NC(=O)CBr)cc2)c(=O)[nH]1` gave HP1b chromo inh 23% and JMJD2A Tudor -12%.
Screening Cc1cc(C)nc(Nc2ccc(O)cc2)n1 returned HP1b chromo inh 43%, BAZ2B block 0%, G9a block 19%, Sfp PPTase inh 10% and JMJD2A Tudor -11%.
Screening O=C(c1cc(-c2ccccc2)nn1CC1CC(c2cccnc2)=NO1)N1CCOCC1 (stereo not given) returned HP1b chromo inh 24% and JMJD2A Tudor inconclusive.
Screening Cc1cc(C)cc(C(=O)NCC(=O)OCC(=O)NC2CC2)c1 returned HP1b chromo inh -8%, L3MBTL1 inh 5% and JMJD2A Tudor -8%.
CCOC(=O)c1ccsc1NC(=O)CCS(=O)(=O)c1ccccc1 was read as HP1b chromo inh 13%, BAZ2B block -34%, G9a block 6%, Sfp PPTase inh 2% and JMJD2A Tudor -8%.
O=C(O)Cc1coc2ccc3ccccc3c12 was read as HP1b chromo inh 57%, L3MBTL1 inh 6%, BAZ2B block -4%, G9a block -4%, Sfp PPTase inh -4% and JMJD2A Tudor -3%.
`NS(=O)(=O)c1ccc(NC(=S)NC(=O)c2ccc3c(c2)OCO3)cc1` gave HP1b chromo inh 17%, L3MBTL1 inh 9%, BAZ2B block -22%, G9a block 40µM*, Sfp PPTase inh -7% and JMJD2A Tudor 10%.
`CC1Cc2ccccc2N1C(=O)COC(=O)c1c2c(nc3ccccc13)CCCCC2` (stereo not given) gave HP1b chromo inh inconclusive, L3MBTL1 inh -3%, BAZ2B block -33%, G9a block 2µM*, Sfp PPTase inh 3% and JMJD2A Tudor -17%.
Screening C[C@H](O)C(=O)Nc1c(I)c(C(=O)NC(CO)CO)c(I)c(C(=O)NC(CO)CO)c1I returned G9a block 19%[21.5 µM] and Sfp PPTase inh 20%.
Cc1cc(=O)[nH]c(SCC(=O)NC(c2ccccc2)c2ccccc2)n1 was read as HP1b chromo inh 19%, L3MBTL1 inh 7%, G9a block -4%, Sfp PPTase inh 12% and JMJD2A Tudor -3%.
Cc1ccc(S(=O)(=O)NC(C)(C)CN2CCC(Cc3ccccc3)CC2)cc1 was read as HP1b chromo inh -7%, L3MBTL1 inh 3%, BAZ2B block 56µM*, G9a block 7.9µM*, Sfp PPTase inh inconclusive and JMJD2A Tudor 40µM*.
Screening Cc1ccc(S(=O)(=O)N2CCOCC2)cc1NC(=O)c1cc([N+](=O)[O-])ccc1N1CCOCC1 returned HP1b chromo inh -6%, L3MBTL1 inh -4%, BAZ2B block -6%, G9a block 56µM* and JMJD2A Tudor -25%.
